Assay results from PubChem BioAssay (EPA / NIEHS).
Records with an inconclusive call do not appear. Activity calls are given as the source filed them. The calls were made as follows: active = hit-call score of the fitted dose curve at least 0.9, where 1 is the maximum; inconclusive = response in the unintended direction; inactive = score below 0.9.

Tests used:
[1] = STM_H9_NormalizedViability: Cytotoxicity Assessment at 120 hours in the Stemina devTOX quickPredict H9 human embryonic stem cell (hESC)-based Assay (AID 2283784)
Method in brief: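 Pluripotent H9 cells dosed, fresh medium plus compound q24h → cell layer read by CellTiter-Fluor → RFU blank-corrected, normalized to DMSO 0.1% mean. Loss-of-signal fit, DMSO as baseline.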

[2] = ACEA_ER_AUC_viability: ACEA Biosciences xCELLigence Real-Time Cell Analysis on Estrogen Receptor Agonism for Viability (AID 2283782);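 also: continuous compound exposure with impedance area under curve over 80 h; hit means loss of impedance signal meaning reduced cell growth or viability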
Method in brief: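 T47D cells preconditioned in phenol red-free RPMI with charcoal-stripped FBS, then dosed with 8-point 1:4 series from 100 uM (up to 0.5% DMSO). Impedance monitored up to ~80 h; area-under-curve loss versus DMSO taken as viability.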

[3] = target: AR (gene 367) (UniProt P10275); experiment: ACEA_AR_antagonist_80hr: ACEA Biosciences xCELLigence Real-Time Cell Analysis on Androgen Receptor Antagonism for Proliferation (AID 2283787);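 also: 22Rv1 human prostate cancer cells with growth followed by electrical impedance; hits lower the impedance growth signal relative to DMSO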
Method in brief: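 22Rv1 cells in assay medium, growth tracked by electrical impedance; compounds eight-point 1:4 dilutions from 100 uM final, duplicate plates. Endpoint at 80 h; loss of signal versus DMSO.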

[4] = target: AR (gene 367) (UniProt P10275); experiment: ACEA_AR_agonist_80hr: ACEA Biosciences xCELLigence Real-Time Cell Analysis on Androgen Receptor Agonism for Proliferation (AID 2283783);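 also: hits increase impedance growth signal above DMSO baseline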
Method in brief: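 Proliferation of 22Rv1 prostate cancer cells tracked by electrical impedance, endpoint taken at 80 hours after dosing. Eight-point 1:4 dilutions from 100 uM maximum final, duplicate; testosterone and MG132 as positive controls, assay media as negative.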

[5] = test system: turtle Androgen Receptor (AR), gene 101947425; experiment: ATG_trAR_XSP1: Attagene TRANS-FACTORIAL Multi-Species (XSP1) HepG2 Assay for turtle Androgen Receptor (AR) (AID 2283786)
Method in brief: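 HepG2 cells transiently transfected with a turtle AR–GAL4 chimera and GAL4-UAS reporter, co-treated with 3 nM 6-alpha-fluorotestosterone for partial stimulation. Reporter mRNA is quantified at 24 h by RT-PCR and capillary electrophoresis, gain-of-signal versus DMSO.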

[6] = target: Estrogen receptor beta (Homo sapiens) (UniProt Q92731); experiment: ATG_hERb_XSP1: Attagene TRANS-FACTORIAL Multi-Species (XSP1) HepG2 Assay for human Estrogen Receptor (ESR2) (AID 2283788)
Method in brief: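 HepG2 cells transiently transfected with GAL4-UAS multiplexed reporter units, 3 nM 6-alpha-fluorotestosterone present; 24 h exposure. Reporter mRNA measured by RT-PCR, fluorescent labelling and capillary electrophoresis; gain of signal fitted against DMSO.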

[7] = target: GAL4 Transcription Factor (Internal Marker), GAL4 (gene 855828) (UniProt P04386); experiment: ATG_GAL4_XSP1: Attagene TRANS-FACTORIAL Multi-Species (XSP1) HepG2 Assay for GAL4 Transcription Factor (Internal Marker) (AID 2283789)
Method in brief: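 HepG2 cells transiently transfected with multiplexed GAL4-UAS reporter units were exposed for 24 h with 3 nM 6-alpha-fluorotestosterone present. Reporter mRNA was quantified by RT-PCR, FAM labelling, HpaI digestion and capillary electrophoresis; background-control readout, gain-of-signal versus DMSO.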

[8] = ATG_M_06_XSP1: Attagene TRANS-FACTORIAL Multi-Species (XSP1) HepG2 Assay for M06 Transcription Factor (Internal Marker) (AID 2283790)
Method in brief: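 Transfected HepG2 multi-reporter system treated 24 h in the presence of 3 nM 6-alpha-fluorotestosterone. The M06 internal marker transcript was quantified by RT-PCR with capillary electrophoresis as a background control, and gain of signal was scored versus DMSO.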

[9] = ATG_M_61_XSP1: Attagene TRANS-FACTORIAL Multi-Species (XSP1) HepG2 Assay for M61 Transcription Factor (Internal Marker) (AID 2283797)
Method in brief: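 HepG2 cells transiently transfected with multiplexed GAL4-driven reporter units, dosed 24 h with 3 nM 6-alpha-fluorotestosterone present. Reporter mRNA quantified by RT-PCR, 6-FAM labelling, HpaI digestion and capillary electrophoresis; internal-marker background control, gain of signal versus DMSO.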

[10] = ATG_M_32_XSP1: Attagene TRANS-FACTORIAL Multi-Species (XSP1) HepG2 Assay for M32 Transcription Factor (Internal Marker) (AID 2283799)
Method in brief: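 HepG2 cells transiently transfected with multi-species TRANS reporter units, dosed 24 h with 3 nM 6-alpha-fluorotestosterone present. Internal-marker reporter mRNA quantified by RT-PCR and capillary electrophoresis; positive-direction fit versus DMSO.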

[11] = test system: zebrafish Peroxisome Proliferator-activated Receptor gamma (PPARg), gene 557037; experiment: ATG_zfPPARg_XSP1: Attagene TRANS-FACTORIAL Multi-Species (XSP1) HepG2 Assay for zebrafish Peroxisome Proliferator-activated Receptor gamma (PPARg) (AID 2283801)
Method in brief: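 HepG2 cells transiently transfected with GAL4-UAS reporter units including a zebrafish PPARg–GAL4 chimera, dosed 24 h with 3 nM 6-alpha-fluorotestosterone present. Reporter mRNA quantified by RT-PCR, FAM labelling, HpaI digestion and capillary electrophoresis; induction versus DMSO.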

[12] = target: mouse Peroxisome Proliferator-activated Receptor gamma (PPARg), Pparg (gene 19016) (UniProt P37238); experiment: ATG_mPPARg_XSP1: Attagene TRANS-FACTORIAL Multi-Species (XSP1) HepG2 Assay for mouse Peroxisome Proliferator-activated Receptor gamma (PPARg) (AID 2283802)
Method in brief: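 HepG2 cells transiently transfected with GAL4-UAS reporter units driven by mouse PPARg–GAL4 chimera; 3 nM 6-alpha-fluorotestosterone present. After 24 h dosing, reporter mRNA quantified by RT-PCR, fluorescent labelling and capillary electrophoresis; gain of signal versus DMSO.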

[13] = target: Nuclear receptor subfamily 1 group I member 2 (Mus musculus) (UniProt O54915); experiment: ATG_mPXR_XSP1: Attagene TRANS-FACTORIAL Multi-Species (XSP1) HepG2 Assay for mouse Pregnane X Receptor (PXR) (AID 2283803)
Method in brief: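 Transiently transfected HepG2 cells expressing a receptor-Gal4 chimera drive a GAL4-UAS reporter; 3 nM 6-alpha-fluorotestosterone included. Reporter mRNA read 24 h post-dose by RT-PCR and capillary electrophoresis; gain of signal relative to DMSO.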

[14] = target: frog Thyroid hormone Receptor alpha (TRa), thra-a (gene 397942) (UniProt P15204); experiment: ATG_frTRa_XSP1: Attagene TRANS-FACTORIAL Multi-Species (XSP1) HepG2 Assay for frog Thyroid hormone Receptor alpha (TRa) (AID 2283804)
Method in brief: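 HepG2 cells transiently transfected with frog TRa-GAL4 chimeric reporter units, dosed 24 hr with 3 nM 6-alpha-fluorotestosterone present; reporter mRNA quantified by RT-PCR, fluorescent labelling and capillary electrophoresis, gain of signal versus DMSO.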

[15] = target: human Thyroid hormone Receptor alpha (TRa), THRA (gene 7067) (UniProt P10827); experiment: ATG_hTRa_XSP1: Attagene TRANS-FACTORIAL Multi-Species (XSP1) HepG2 Assay for human Thyroid hormone Receptor alpha (TRa) (AID 2283805)
Method in brief: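 HepG2 cells transiently transfected with GAL4-UAS reporter units expressing chimeric NR-Gal4 proteins, dosed 24 hours with 3 nM 6-alpha-fluorotestosterone present. Reporter mRNA measured by RT-PCR and capillary electrophoresis; gain of signal fitted versus DMSO.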

[16] = test system: turtle Thyroid Hormone Receptor, alpha (TRa), gene 101949057; experiment: ATG_trTRa_XSP1: Attagene TRANS-FACTORIAL Multi-Species (XSP1) HepG2 Assay for turtle Thyroid Hormone Receptor, alpha (TRa) (AID 2283806)
Method in brief: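 HepG2 cells transiently transfected with GAL4-UAS reporter units and chimeric receptor-Gal4 constructs, with 3 nM 6-alpha-fluorotestosterone present. Reporter mRNA was quantified 24 h after dosing by RT-PCR, 6-FAM labelling and capillary electrophoresis; gain of signal versus DMSO.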

[17] = target: zebrafish Thyroid Hormone Receptor alpha (TRa), thraa (gene 30670) (UniProt Q98867); experiment: ATG_zfTRa_XSP1: Attagene TRANS-FACTORIAL Multi-Species (XSP1) HepG2 Assay for zebrafish Thyroid Hormone Receptor alpha (TRa) (AID 2283807)
Method in brief: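 HepG2 cells transiently transfected with GAL4-UAS reporter units including a zebrafish TRa–Gal4 chimera, dosed 24 h with 3 nM 6-alpha-fluorotestosterone present. Reporter mRNA quantified by RT-PCR and capillary electrophoresis; gain versus DMSO.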

[18] = target: human Thyroid hormone Receptor beta (TRb), THRB (gene 7068) (UniProt P10828); experiment: ATG_hTRb_XSP1: Attagene TRANS-FACTORIAL Multi-Species (XSP1) HepG2 Assay for human Thyroid hormone Receptor beta (TRb) (AID 2283808)
Method in brief: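 HepG2 cells transiently transfected with reporter units driving GAL4-UAS reporters for chimeric NR-Gal4 proteins; 24 h chemical exposure with 3 nM 6-alpha-fluorotestosterone present. Reporter mRNA quantified by RT-PCR and capillary electrophoresis, gain of signal versus DMSO.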

[19] = target: zebrafish Thyroid Hormone Receptor beta (TRb), thrb (gene 30607) (UniProt Q9PVE4); experiment: ATG_zfTRb_XSP1: Attagene TRANS-FACTORIAL Multi-Species (XSP1) HepG2 Assay for zebrafish Thyroid Hormone Receptor beta (TRb) (AID 2283809)
Method in brief: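 HepG2 cells transiently transfected with multiplexed GAL4-UAS reporter units expressing chimeric zebrafish TRb–Gal4. Dosed 24 h with 3 nM 6-alpha-fluorotestosterone present; reporter mRNA measured by RT-PCR, HpaI digestion and capillary electrophoresis; gain of signal versus DMSO.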

AR (gene 367), sequence (P10275 whole entry, looked up): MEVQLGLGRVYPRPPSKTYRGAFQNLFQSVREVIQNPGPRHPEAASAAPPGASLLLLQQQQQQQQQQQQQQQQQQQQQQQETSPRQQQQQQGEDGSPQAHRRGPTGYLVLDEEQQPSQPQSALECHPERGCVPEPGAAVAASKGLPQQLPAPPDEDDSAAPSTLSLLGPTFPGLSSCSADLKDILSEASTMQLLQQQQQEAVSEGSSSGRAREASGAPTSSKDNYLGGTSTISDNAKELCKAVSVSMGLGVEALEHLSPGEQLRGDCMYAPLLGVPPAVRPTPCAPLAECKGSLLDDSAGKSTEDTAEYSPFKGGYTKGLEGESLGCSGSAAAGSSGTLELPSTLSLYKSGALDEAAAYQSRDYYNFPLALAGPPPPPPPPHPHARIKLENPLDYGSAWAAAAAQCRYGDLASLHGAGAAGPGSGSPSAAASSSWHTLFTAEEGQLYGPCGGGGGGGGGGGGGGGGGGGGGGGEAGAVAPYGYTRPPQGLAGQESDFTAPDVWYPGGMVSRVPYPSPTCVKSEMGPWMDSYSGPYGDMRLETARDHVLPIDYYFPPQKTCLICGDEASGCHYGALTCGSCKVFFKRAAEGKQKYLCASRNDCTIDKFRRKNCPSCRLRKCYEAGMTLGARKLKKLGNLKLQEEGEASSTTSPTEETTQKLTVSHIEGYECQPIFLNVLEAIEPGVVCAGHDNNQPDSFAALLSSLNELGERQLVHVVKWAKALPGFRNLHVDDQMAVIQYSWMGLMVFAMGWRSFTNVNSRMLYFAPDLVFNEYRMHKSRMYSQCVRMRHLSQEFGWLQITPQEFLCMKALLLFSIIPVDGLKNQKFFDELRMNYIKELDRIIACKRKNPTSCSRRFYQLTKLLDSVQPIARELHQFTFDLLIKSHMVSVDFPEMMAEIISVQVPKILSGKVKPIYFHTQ
Nuclear receptor subfamily 1 group I member 2 (Mus musculus), sequence (O54915 whole entry, looked up, the tested form may be a part): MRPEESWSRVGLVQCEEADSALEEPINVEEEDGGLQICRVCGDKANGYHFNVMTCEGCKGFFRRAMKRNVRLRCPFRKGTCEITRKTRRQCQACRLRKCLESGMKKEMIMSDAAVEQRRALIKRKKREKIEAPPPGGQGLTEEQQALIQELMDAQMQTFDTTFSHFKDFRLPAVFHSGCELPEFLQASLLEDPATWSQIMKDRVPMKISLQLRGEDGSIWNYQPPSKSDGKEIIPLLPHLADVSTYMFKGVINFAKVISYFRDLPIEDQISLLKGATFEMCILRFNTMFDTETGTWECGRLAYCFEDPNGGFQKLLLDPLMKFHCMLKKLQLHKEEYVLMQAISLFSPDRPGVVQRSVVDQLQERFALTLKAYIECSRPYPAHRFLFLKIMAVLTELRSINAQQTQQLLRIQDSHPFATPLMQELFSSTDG
GAL4 Transcription Factor (Internal Marker), GAL4 (gene 855828), sequence (P04386 whole entry, looked up, the tested form may be a part): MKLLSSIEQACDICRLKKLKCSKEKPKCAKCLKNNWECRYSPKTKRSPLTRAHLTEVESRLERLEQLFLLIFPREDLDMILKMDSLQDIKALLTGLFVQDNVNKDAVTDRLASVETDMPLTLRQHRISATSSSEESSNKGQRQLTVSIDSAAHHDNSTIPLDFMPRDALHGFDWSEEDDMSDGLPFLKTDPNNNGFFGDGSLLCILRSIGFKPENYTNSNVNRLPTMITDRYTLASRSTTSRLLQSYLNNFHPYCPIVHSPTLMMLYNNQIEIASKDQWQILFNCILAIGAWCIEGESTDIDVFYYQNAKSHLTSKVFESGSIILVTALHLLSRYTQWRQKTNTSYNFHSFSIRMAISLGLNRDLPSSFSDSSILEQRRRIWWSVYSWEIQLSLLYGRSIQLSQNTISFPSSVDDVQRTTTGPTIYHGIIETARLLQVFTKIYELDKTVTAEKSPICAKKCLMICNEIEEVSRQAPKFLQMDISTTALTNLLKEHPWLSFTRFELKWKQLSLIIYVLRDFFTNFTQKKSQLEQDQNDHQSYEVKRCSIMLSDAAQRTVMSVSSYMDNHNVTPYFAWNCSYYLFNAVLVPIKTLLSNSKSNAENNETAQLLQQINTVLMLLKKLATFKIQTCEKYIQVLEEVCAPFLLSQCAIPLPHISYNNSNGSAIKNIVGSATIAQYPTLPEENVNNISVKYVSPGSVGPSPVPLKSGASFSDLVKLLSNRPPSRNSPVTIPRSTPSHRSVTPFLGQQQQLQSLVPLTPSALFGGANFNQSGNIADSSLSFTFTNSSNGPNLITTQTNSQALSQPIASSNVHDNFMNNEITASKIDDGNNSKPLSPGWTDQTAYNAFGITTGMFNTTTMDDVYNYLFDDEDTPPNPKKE
human Thyroid hormone Receptor alpha (TRa), THRA (gene 7067), sequence (P10827 whole entry, looked up, the tested form may be a part): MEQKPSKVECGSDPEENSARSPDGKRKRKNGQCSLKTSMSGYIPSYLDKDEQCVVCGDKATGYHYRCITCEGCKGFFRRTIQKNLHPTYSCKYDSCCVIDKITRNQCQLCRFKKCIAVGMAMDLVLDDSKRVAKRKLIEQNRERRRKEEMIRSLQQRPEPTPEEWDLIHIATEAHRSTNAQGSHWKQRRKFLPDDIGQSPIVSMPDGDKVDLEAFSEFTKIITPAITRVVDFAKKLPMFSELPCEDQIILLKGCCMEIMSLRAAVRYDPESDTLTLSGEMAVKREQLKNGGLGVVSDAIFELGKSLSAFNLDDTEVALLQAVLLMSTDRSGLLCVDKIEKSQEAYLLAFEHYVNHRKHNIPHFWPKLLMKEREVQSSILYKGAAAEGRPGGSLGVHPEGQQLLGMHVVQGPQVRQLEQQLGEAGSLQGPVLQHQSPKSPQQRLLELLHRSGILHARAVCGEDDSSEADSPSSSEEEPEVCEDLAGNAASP
frog Thyroid hormone Receptor alpha (TRa), thra-a (gene 397942), sequence (P15204 whole entry, looked up, the tested form may be a part): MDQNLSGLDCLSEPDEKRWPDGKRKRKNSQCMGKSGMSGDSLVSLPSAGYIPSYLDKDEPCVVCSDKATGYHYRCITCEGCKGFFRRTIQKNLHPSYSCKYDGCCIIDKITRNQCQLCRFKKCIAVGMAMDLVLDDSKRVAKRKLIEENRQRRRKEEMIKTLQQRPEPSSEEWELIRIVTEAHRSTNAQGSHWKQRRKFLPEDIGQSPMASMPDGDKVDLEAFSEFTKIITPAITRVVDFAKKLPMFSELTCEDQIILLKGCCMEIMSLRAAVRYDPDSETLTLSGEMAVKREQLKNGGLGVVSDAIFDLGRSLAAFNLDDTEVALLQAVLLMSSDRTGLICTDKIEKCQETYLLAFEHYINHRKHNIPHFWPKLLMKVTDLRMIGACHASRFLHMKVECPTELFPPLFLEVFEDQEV
zebrafish Thyroid Hormone Receptor beta (TRb), thrb (gene 30607), sequence (Q9PVE4 whole entry, looked up, the tested form may be a part): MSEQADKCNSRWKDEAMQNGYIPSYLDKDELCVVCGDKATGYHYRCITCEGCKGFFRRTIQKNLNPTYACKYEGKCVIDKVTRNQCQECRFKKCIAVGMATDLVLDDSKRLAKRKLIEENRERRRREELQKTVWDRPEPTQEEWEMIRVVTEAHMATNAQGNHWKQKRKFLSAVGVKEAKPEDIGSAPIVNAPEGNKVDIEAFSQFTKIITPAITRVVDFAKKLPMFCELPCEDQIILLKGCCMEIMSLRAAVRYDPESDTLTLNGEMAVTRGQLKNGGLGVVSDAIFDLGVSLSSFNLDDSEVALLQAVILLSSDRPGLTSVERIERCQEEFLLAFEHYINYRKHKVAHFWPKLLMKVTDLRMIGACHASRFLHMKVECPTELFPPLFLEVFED
mouse Peroxisome Proliferator-activated Receptor gamma (PPARg), Pparg (gene 19016), sequence (P37238 whole entry, looked up, the tested form may be a part): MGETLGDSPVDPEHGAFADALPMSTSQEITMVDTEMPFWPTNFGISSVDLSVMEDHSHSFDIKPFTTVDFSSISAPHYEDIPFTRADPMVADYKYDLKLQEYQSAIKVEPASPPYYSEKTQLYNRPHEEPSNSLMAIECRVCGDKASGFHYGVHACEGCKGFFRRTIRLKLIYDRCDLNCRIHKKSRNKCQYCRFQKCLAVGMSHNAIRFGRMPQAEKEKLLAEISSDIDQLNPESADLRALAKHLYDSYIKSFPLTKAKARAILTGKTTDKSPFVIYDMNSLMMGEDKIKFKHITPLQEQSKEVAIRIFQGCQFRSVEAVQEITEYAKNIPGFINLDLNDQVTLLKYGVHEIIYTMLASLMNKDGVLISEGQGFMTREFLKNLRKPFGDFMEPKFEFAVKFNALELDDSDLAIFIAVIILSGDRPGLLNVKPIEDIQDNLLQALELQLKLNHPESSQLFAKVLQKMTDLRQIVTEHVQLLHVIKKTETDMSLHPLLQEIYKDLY
Estrogen receptor beta (Homo sapiens), sequence (Q92731 whole entry, looked up, the tested form may be a part): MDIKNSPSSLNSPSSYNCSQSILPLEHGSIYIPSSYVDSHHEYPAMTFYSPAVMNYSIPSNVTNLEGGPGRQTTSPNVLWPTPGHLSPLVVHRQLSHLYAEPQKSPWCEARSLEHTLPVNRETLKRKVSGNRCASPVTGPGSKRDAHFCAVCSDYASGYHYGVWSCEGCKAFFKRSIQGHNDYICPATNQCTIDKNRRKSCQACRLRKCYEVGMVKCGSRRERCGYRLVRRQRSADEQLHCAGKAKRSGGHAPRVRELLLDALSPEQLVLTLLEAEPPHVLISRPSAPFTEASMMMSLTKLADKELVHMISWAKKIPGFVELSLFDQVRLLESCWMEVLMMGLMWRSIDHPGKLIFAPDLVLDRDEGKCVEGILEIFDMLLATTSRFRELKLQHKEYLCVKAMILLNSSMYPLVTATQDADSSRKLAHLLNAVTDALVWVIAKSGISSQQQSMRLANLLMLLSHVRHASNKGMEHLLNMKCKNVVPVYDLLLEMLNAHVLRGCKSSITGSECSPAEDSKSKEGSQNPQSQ
zebrafish Thyroid Hormone Receptor alpha (TRa), thraa (gene 30670), sequence (Q98867 whole entry, looked up, the tested form may be a part): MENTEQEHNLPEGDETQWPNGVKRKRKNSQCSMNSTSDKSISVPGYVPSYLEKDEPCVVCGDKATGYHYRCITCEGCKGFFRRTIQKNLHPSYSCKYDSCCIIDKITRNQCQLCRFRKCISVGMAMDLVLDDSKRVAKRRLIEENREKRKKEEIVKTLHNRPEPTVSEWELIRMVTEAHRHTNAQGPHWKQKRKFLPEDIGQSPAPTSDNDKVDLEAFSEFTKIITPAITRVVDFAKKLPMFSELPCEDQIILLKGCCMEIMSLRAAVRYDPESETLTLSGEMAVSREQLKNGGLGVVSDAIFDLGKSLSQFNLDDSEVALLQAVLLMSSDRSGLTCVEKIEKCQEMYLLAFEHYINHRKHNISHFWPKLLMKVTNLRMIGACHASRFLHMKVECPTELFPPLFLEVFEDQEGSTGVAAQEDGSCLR

## CN1C(=O)N(c2ccccc2Br)Cc2cnc(Nc3ccc4c(c3)OCC(CO)O4)nc21 (configuration not stated)
[1]
  AC50: 1.81 µM (active)

## COc1ccc2cc(S(=O)(=O)N[C@H](CC(=O)N[C@H](Cc3ccc(CN4[C@H](C)CCC[C@@H]4C)cc3)C(=O)N(C)C(C)C)c3ccc4c(c3)OCO4)ccc2c1
[2]
  AC50: 10.8 µM (active)
[1]
  AC50: 18.9 µM (active)

## CCCCOC(=O)c1ccc(O)cc1
[1]
  outcome: inactive
[3]
  AC50: 67.9 µM (active)

## O=c1c(-c2ccc(O)cc2)coc2cc(O)cc(O)c12
[4]
  outcome: inactive
[1]
  AC50: 83.2 µM (active)
[3]
  AC50: 65.1 µM (active)

## CN(C)c1ccc(C(=C2C=CC(=[N+](C)C)C=C2)c2ccc(N(C)C)cc2)cc1
[2]
  AC50: 5.4 µM (active)
[1]
  AC50: 0.767 µM (active)
[3]
  AC50: 0.167 µM (active)

## CN(C[C@@H](CC[N+]12CCC(C3CCCCC3)(CC1)CC2)c1ccc(Cl)c(Cl)c1)C(=O)c1cc(C(F)(F)F)cc(C(F)(F)F)c1
[2]
  AC50: 10.6 µM (active)
[1]
  AC50: 16.4 µM (active)
[3]
  AC50: 7.24 µM (active)

## CC(C)(c1cc(Br)c(O)c(Br)c1)c1cc(Br)c(O)c(Br)c1
[2]
  AC50: 73.3 µM (active)
[1]
  outcome: inactive
[5]
  outcome: inactive
[6]
  outcome: inactive
[7]
  outcome: inactive
[8]
  outcome: inactive
[9]
  outcome: inactive
[10]
  outcome: inactive
[11]
  AC50: 9.55 µM (active)
[12]
  AC50: 2.06 µM (active)
[13]
  outcome: inactive
[14]
  AC50: 3.79 µM (active)
[15]
  AC50: 3.39 µM (active)
[16]
  outcome: inactive
[17]
  outcome: inactive
[18]
  outcome: inactive
[19]
  AC50: 13.9 µM (active)

## NCc1cccc(C2CCN(C(=O)c3ccc(C#Cc4ccccc4F)o3)CC2)c1
[2]
  AC50: 7.73 µM (active)
[4]
  outcome: inactive
[3]
  AC50: 23.5 µM (active)

## OCCO
[2]
  outcome: inactive
[1]
  outcome: inactive
[3]
  outcome: inactive
